PubChem BioAssay
Records with an inconclusive call do not appear. The source made the active and inactive calls. Unless noted, no stated cut-off is given here; in the data, active means percent of DMSO control GFP below about 86%; inactive means the rest, inconclusive results apart.

How the values were obtained:
[1] = rapamycin-like changes in RPL19A-GFP expression – cell-based, S. cerevisiae, multiplex flow cytometry, primary screen (AID 1862);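 further: lower values mimic rapamycin by blocking the RPL19A rise seen in DMSO cells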; settings: S. cerevisiae RPL19A-GFP strain, flow cytometry fluorescence, 3 h; at 10 µM; stronger effect = lower value
[2] = TOR pathway GLN3 branch reporter MEP2-GFP changes – S. cerevisiae, multiplex flow cytometry, primary screen (AID 1867;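 active means GFP response, as percent of the DMSO control, above the screen-wide mean plus 3 SD, about 139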;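 further: median GFP channel fluorescence of barcode-gated MEP2-GFP cells measured by flow cytometry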); settings: S. cerevisiae MEP2-GFP strain, 3 h, at 10 µM, stronger effect = higher value, 100% means same as DMSO wells
[3] = TOR pathway RTG branch CIT2 reporter changes – S. cerevisiae, GFP fusion, multiplex flow cytometry, primary screen (AID 1870;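 active means percent response above a set limit, the screen-wide mean plus 3 SD, cut at about 130% in these data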;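 further: barcoded CIT2-GFP strain pooled with four other GFP strains with rapamycin as positive control; median GFP fluorescence per well over plate mean of DMSO wells so 100% = DMSO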); settings: S. cerevisiae CIT2-GFP expression, 3 h, at 10 µM, stronger effect = higher value
[4] = TOR pathway LAP4-GFP level changes – S. cerevisiae, multiplex flow cytometry, primary screen (AID 1873;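 active means GFP signal, as percent of the solvent control, above the screen mean plus 3 SD, about 149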); settings: S. cerevisiae LAP4-GFP expression, 3 h, at 10 µM, stronger effect = higher value
[5] = yeast AGP1-GFP level changes, GLN3 branch – cell-based, multiplex flow cytometry, S. cerevisiae, primary screen (AID 1887;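 active means GFP signal above the screen-wide mean plus 3 SD, that is over about 124.5% of the solvent control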;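 further: AGP1-GFP fusion strain of S. cerevisiae within a five-strain barcoded multiplex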); settings: 3 h, at 10 µM, stronger effect = higher value
[6] = reduced mouse 2C T cell binding to pMHC/ICAM-1 vesicles – MLPCN validation set, flow cytometry, LFA-1/ICAM-1 modulator project, pilot screen (AID 2523;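 active means response below a set limit, under 55% cells CD8-positive and vesicle-bound, and CD8 cells' 90th-percentile brightness under 279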;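 on vesicle binding response: mean PE anti-B7-1 fluorescence of CD8+ cells relative to row control; 100% = QL9-loaded vesicles with DMSO vehicle in the same plate row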); settings: 2C mouse CD8+ T cells, at 7 µM, stronger effect = lower value; double positive events: measured here: CD8+/vesicle+ event percentage
[7] = target: Integrin beta-1 (Homo sapiens) + Integrin alpha-4 (Homo sapiens) (UniProt P13612+P05556); experiment: alpha4beta1 integrin LIBS antibody binding reduction – U937 cells, HUTS-21 mAb, flow cytometry, validation set, VLA-4 allosteric modulator project, pilot screen (AID 2674;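 active means inhibition above 50%, about 3 SD of the validation set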;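 further: antibody binding induced by the VLA-4 ligand LDV present at three times its Kd; 0% = LDV ligand with antibody and no compound and 100% = antibody without LDV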); settings: HUTS-21 LIBS mAb binding, at 6.7 µM, stronger effect = higher value, binding induced by LDV ligand
[8] = calorie-restriction mimetic ROS inhibitors, yeast – validation compound set, pilot screen (AID 2706;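 active means superoxide response below 65% of plate, a cut near 3 SD across the whole screen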;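 further: yeast exposed to compound for one week at 30 degrees C before staining; 100% = mean of all compound wells on the same plate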); settings: S. cerevisiae aging, superoxide DHE fluorescence; at 10 µM; stronger effect = lower value
[9] = target: Beta-adrenergic receptor kinase 1 (Homo sapiens) (UniProt P25098); experiment: GRK2 binders displacing RNA aptamer, biochemical, validation, human GRK2, bead flow cytometry (AID 488806;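 active means aptamer binding inhibition above 30%, about 3 SD of noise from non-fluorescent compounds; inactive means inhibition at or below 30%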); settings: bead-bound GRK2, FAM-aptamer displacement, at 10 µM, stronger effect = higher value
[10] = target: Beta-2 adrenergic receptor (Homo sapiens) (UniProt P07550); experiment: agonist-induced loss of surface beta2AR – cell-based, FAP fluorogen, flow cytometry, validation set, pilot screen (AID 504459;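 active means percent response above 42, roughly 3 SD of non-fluorescent test compounds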;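 further: agonist-driven loss of surface beta2AR via internalization measured by FAP dye flow cytometry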); settings: Am2.2-beta2AR cells, at 10 µM, stronger effect = higher value
[11] = target: AP-2 complex subunit beta (Homo sapiens) (UniProt P63010); experiment: beta-arrestin/AP2 interaction blockers – biochemical, validation set, GST-AP2 beads, flow cytometry, pilot screen (AID 504541;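 active means inhibition above 54%, about 3 SD of non-fluorescent compounds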;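 further: AP2 carries R879A mutation and is captured from E. coli lysate; bead-bound FITC arrestin peptide fluorescence measuring arrestin peptide binding to AP2; 0% = DMSO wells and 100% = excess unlabeled arrestin peptide control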); settings: FITC arrestin peptide, at 10 µM, stronger effect = higher value, AP2 beta2 appendage fragment, R879A mutant
[12] = cytosolic pH regulators acting via V-ATPase – S. cerevisiae, pHLuorin, HTS validation (AID 504600; in the data active means response above about 15%;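 further: plate controls were DMSO for no effect and reference compound for full effect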); settings: V-ATPase proton transport, at 10 µM, stronger effect = higher value
[13] = system: anti-desmoglein-3 scFv antibody binding to human DSG3; experiment: blockers of pathogenic pemphigus antibody–desmoglein-3 binding – biochemical, validation compound set, bead-based, flow cytometry, pilot screen (AID 588368;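 active means binding below the plate cutoff, the plate median minus 3 SD, with a reading above zero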;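 further: signal is the median channel fluorescence of bead-bound GFP antibody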); settings: Protein G beads, DSG3-Fc, scFv-GFP binding, at 10 µM, stronger effect = lower value
[14] = Nile Red efflux blockade in pump-expressing yeast – validation compound set, multiplex, phenotypic, pilot screen (AID 588506;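 active means efflux inhibition above 0.42, the validation set average plus 4 SD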;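 further: Nile Red retained in cells so higher fluorescence means more efflux inhibition; 0 = negative control wells and 1 = enniatin B 25 µM full block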); settings: S. cerevisiae pump-expressing triplex, Nile Red efflux flow cytometry; at 10 µM; stronger effect = higher value; the pumps come from Candida albicans
[15] = target: ATP-binding cassette sub-family B member 6 (Homo sapiens) (UniProt Q9NP58); experiment: blockers of ABCB6-driven porphyrin uptake – K562-ABCB6 cells, flow cytometry, validation set, pilot screen (AID 588550;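 active means inhibition above the screen-wide mean plus 3 SD, about 51%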;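 further: 0% = DMSO wells and 100% = benzethonium chloride 70 µM positive control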); settings: K562-ABCB6 porphyrin accumulation, 1 h, at 10 µM, stronger effect = higher value
[16] = AML differentiation inducers, ER-HoxA9 marrow cells – cell-based, GFP/MAC1 double positive, flow cytometry, validation set, primary screen (AID 588685;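 active means differentiation response of at least 50%, scaled between solvent and reference control, from cells with both markers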;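 further: compound exposure lasts four days before antibody staining and flow analysis; 0% = DMSO wells and 100% = 5 µM fulvestrant positive control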); settings: stronger effect = higher value, normalized: vehicle 0, fulvestrant 100

Sequence of ATP-binding cassette sub-family B member 6 (Homo sapiens) (Q9NP58 whole entry, looked up): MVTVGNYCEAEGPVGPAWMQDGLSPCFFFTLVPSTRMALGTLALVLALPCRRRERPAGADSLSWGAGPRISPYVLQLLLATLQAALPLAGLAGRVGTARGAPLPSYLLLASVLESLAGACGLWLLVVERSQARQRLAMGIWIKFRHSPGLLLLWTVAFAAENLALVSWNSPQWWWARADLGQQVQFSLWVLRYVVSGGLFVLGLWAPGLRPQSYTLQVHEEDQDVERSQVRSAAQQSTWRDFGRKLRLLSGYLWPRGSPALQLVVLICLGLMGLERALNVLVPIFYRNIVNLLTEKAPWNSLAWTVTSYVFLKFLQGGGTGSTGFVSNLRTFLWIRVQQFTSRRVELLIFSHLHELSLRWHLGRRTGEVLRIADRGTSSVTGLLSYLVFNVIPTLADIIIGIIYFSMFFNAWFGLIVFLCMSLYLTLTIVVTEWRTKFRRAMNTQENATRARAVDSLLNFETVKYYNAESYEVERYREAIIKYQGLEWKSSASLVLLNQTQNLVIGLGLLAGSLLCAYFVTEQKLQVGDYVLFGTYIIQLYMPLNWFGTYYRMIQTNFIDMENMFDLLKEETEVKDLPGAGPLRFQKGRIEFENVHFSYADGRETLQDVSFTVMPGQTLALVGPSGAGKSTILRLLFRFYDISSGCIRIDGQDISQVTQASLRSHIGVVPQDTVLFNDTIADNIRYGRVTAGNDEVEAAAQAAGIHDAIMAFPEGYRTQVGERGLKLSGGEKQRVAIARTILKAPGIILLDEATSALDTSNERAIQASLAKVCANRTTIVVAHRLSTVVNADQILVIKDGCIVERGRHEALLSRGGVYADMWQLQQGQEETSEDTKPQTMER
Sequence of Integrin beta-1 (Homo sapiens) + Integrin alpha-4 (Homo sapiens) (P05556 whole entry, looked up): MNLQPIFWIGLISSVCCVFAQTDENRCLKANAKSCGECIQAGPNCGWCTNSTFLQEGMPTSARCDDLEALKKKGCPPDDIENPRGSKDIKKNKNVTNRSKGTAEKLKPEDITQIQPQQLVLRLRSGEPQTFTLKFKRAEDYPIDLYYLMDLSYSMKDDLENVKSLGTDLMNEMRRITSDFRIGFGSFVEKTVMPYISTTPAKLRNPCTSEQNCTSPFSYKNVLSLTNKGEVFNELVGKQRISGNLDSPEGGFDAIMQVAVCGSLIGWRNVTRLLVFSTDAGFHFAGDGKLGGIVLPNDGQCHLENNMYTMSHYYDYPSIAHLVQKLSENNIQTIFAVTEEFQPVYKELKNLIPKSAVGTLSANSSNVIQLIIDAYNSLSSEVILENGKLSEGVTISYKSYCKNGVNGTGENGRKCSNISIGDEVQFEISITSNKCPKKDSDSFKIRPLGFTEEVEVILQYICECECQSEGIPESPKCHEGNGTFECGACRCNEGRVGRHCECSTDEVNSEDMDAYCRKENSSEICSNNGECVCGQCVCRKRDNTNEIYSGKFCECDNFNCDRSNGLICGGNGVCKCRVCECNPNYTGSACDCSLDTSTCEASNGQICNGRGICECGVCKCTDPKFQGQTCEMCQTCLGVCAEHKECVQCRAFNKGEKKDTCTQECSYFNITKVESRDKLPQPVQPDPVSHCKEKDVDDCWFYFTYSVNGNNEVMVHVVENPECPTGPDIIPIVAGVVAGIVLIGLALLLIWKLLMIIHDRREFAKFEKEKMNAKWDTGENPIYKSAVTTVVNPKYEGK
Sequence of Integrin beta-1 (Homo sapiens) + Integrin alpha-4 (Homo sapiens) (P13612 whole entry, looked up): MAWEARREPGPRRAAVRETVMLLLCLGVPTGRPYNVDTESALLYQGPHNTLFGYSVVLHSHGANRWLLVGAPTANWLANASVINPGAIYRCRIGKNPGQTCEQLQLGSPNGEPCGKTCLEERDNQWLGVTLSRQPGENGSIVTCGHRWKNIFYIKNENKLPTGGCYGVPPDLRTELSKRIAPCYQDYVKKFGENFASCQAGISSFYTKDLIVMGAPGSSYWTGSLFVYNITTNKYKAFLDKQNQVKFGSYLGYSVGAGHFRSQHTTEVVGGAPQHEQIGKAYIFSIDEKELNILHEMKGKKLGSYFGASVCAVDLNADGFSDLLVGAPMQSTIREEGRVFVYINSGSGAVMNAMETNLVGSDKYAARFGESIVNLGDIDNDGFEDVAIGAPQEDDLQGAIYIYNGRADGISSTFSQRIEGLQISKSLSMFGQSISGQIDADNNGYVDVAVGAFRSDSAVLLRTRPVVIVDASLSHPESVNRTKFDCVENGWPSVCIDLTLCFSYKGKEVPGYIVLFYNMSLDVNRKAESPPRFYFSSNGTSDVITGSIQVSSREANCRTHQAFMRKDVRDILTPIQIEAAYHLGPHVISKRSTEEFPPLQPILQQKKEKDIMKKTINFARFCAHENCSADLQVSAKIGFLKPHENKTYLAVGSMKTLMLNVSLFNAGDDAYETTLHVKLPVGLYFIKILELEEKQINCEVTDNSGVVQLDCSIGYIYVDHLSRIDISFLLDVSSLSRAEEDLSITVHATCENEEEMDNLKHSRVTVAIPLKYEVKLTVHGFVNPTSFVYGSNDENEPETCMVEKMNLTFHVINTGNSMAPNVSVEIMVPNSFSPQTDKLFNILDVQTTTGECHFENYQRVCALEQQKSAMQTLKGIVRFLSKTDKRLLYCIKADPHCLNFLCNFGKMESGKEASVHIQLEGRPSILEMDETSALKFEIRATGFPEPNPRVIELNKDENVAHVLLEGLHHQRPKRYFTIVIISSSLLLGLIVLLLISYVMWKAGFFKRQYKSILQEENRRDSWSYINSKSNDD
Sequence of Beta-2 adrenergic receptor (Homo sapiens) (P07550 whole entry, looked up): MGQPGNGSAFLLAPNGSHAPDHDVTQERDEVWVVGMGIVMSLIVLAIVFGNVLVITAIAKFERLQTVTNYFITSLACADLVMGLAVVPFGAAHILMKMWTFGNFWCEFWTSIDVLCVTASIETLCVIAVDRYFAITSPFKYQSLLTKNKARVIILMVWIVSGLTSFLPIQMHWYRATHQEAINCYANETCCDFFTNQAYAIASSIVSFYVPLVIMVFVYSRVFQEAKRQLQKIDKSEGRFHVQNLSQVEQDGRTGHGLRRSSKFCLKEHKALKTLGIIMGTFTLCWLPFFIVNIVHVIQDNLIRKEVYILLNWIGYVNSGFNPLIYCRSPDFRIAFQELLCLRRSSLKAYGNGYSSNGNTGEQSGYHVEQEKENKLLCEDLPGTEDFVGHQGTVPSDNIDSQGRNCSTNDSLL
Sequence of AP-2 complex subunit beta (Homo sapiens) (P63010 whole entry, looked up, the tested form may be a part, one chain of several): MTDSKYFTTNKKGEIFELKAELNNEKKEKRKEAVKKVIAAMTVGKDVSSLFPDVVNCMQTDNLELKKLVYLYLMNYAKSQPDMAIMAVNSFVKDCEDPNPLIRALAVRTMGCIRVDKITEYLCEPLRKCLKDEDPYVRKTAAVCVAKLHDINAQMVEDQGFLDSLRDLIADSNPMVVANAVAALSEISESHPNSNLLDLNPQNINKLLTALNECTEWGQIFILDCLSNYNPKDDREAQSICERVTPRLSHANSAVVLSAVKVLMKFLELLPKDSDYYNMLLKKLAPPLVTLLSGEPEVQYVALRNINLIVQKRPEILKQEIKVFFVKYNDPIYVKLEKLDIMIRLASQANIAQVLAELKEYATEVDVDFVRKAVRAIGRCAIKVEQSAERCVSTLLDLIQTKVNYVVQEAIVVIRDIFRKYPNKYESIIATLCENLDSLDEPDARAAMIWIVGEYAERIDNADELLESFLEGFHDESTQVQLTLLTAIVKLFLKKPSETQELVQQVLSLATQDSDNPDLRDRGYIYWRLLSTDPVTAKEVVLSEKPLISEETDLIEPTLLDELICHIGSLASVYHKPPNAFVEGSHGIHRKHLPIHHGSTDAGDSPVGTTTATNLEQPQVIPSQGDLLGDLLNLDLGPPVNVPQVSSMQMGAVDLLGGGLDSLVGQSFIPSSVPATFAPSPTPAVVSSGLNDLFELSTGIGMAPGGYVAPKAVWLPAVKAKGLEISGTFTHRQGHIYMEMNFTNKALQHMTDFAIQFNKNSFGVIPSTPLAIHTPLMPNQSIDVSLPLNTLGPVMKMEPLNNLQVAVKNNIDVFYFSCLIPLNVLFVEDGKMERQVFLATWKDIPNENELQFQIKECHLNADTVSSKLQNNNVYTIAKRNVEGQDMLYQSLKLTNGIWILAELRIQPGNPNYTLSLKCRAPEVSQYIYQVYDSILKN
Sequence of Beta-adrenergic receptor kinase 1 (Homo sapiens) (P25098 whole entry, looked up): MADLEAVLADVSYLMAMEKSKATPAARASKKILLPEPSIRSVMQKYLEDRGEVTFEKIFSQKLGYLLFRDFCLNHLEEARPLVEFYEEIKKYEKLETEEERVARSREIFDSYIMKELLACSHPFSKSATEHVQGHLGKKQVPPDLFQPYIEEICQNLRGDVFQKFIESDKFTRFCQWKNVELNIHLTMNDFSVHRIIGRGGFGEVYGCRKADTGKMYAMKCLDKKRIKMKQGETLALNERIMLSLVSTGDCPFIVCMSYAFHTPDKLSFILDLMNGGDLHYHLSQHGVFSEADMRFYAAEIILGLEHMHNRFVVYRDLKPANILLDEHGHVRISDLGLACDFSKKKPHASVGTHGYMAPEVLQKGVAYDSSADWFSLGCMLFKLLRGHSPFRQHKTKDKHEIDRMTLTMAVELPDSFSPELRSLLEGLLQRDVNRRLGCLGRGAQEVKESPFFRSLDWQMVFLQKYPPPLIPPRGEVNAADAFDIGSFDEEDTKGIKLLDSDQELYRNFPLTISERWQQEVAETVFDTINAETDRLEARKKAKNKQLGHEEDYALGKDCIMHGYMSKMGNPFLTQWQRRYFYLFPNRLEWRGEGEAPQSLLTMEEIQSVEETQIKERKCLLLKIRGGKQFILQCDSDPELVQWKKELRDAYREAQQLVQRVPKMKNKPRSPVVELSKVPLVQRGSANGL

## CCOC(=O)C1=C(C)NC(C)=C(C(=O)OC)C1c1cccc(Cl)c1Cl (stereo not drawn)
[1]
  percent of DMSO control GFP: 88.4% (inactive)
[2]
  GFP response vs DMSO: 125% (inactive)
[3]
  percent response of DMSO control: 104% (inactive)
[4]
  GFP response vs DMSO: 79.2% (inactive)
[5]
  GFP response, % of DMSO: 80.3% (inactive)
[6]
  double positive events: 65.9%
  vesicle binding response: 193% (inactive)
[7]
  inhibition: 5.49% (inactive)
[8]
  superoxide response (% of plate): 121% (inactive)
[9]
  aptamer binding inhibition: 6% (inactive)
[10]
  response: -8.07% (inactive)
[11]
  inhibition: -0.86% (inactive)
[12]
  response: -0.17% (inactive)
[13]
  binding (% of control): 106% (inactive)
[14]
  efflux inhibition (fraction of control): -0.28 (inactive)
[15]
  inhibition: 9% (inactive)
[16]
  differentiation response: 0% (inactive)

## CC(C)Cc1ccc(C(C)C(=O)O)cc1 (stereo not drawn)
[1]
  percent of DMSO control GFP: 105% (inactive)
[2]
  GFP response vs DMSO: 104% (inactive)
[3]
  percent response of DMSO control: 95.7% (inactive)
[4]
  GFP response vs DMSO: 142% (inactive)
[5]
  GFP response, % of DMSO: 111% (inactive)
[6]
  double positive events: 59.8%
  vesicle binding response: 141% (inactive)
[7]
  inhibition: 4.84% (inactive)
[8]
  superoxide response (% of plate): 144% (inactive)
[9]
  aptamer binding inhibition: 0% (inactive)
[10]
  response: -11.9% (inactive)
[11]
  inhibition: -1.77% (inactive)
[12]
  response: 0.95% (inactive)
[13]
  binding (% of control): 107% (inactive)
[14]
  efflux inhibition (fraction of control): -0.17 (inactive)
[15]
  inhibition: 5% (inactive)
[16]
  differentiation response: -1.05% (inactive)

## COC(=O)CCC(=O)CN
[1]
  percent of DMSO control GFP: 102% (inactive)
[2]
  GFP response vs DMSO: 106% (inactive)
[3]
  percent response of DMSO control: 110% (inactive)
[4]
  GFP response vs DMSO: 118% (inactive)
[5]
  GFP response, % of DMSO: 113% (inactive)
[6]
  double positive events: 62.2%
  vesicle binding response: 148% (inactive)
[7]
  inhibition: -5.11% (inactive)
[8]
  superoxide response (% of plate): 94% (inactive)
[9]
  aptamer binding inhibition: -3% (inactive)
[10]
  response: 1.35% (inactive)
[11]
  inhibition: 7.22% (inactive)
[12]
  response: -6.15% (inactive)
[13]
  binding (% of control): 102% (inactive)
[14]
  efflux inhibition (fraction of control): -0.11 (inactive)
[15]
  inhibition: 5% (inactive)
[16]
  differentiation response: 7.13% (inactive)

## Nc1ccc(-c2nc3ncccc3o2)c(Cl)c1
[1]
  percent of DMSO control GFP: 97.8% (inactive)
[2]
  GFP response vs DMSO: 103% (inactive)
[3]
  percent response of DMSO control: 97.7% (inactive)
[4]
  GFP response vs DMSO: 112% (inactive)
[5]
  GFP response, % of DMSO: 98.6% (inactive)
[6]
  double positive events: 56.7%
  vesicle binding response: 243% (inactive)
[7]
  inhibition: -15.4% (inactive)
[8]
  superoxide response (% of plate): 118% (inactive)
[9]
  aptamer binding inhibition: 0% (inactive)
[10]
  response: 0.9% (inactive)
[11]
  inhibition: -5.26% (inactive)
[12]
  response: 61.4% (active)
[13]
  binding (% of control): 103% (inactive)
[14]
  efflux inhibition (fraction of control): 0.15 (inactive)
[15]
  inhibition: 6% (inactive)
[16]
  differentiation response: 4% (inactive)

## COc1cc(C(=O)CCN2CCC(c3ccccc3)C2)cc(OC)c1OC (stereo not drawn)
[1]
  percent of DMSO control GFP: 108% (inactive)
[2]
  GFP response vs DMSO: 97.7% (inactive)
[3]
  percent response of DMSO control: 110% (inactive)
[4]
  GFP response vs DMSO: 95.9% (inactive)
[5]
  GFP response, % of DMSO: 105% (inactive)
[6]
  double positive events: 57.9%
  vesicle binding response: 131% (inactive)
[7]
  inhibition: 1.59% (inactive)
[8]
  superoxide response (% of plate): 117% (inactive)
[9]
  aptamer binding inhibition: 2% (inactive)
[10]
  response: 2% (inactive)
[11]
  inhibition: 4.79% (inactive)
[12]
  response: -0.17% (inactive)
[13]
  binding (% of control): 100% (inactive)
[14]
  efflux inhibition (fraction of control): 0.1 (inactive)
[15]
  inhibition: 0% (inactive)
[16]
  differentiation response: -10.4% (inactive)

## CCCCCC(O)c1cccc(OCc2ccc3ccccc3n2)c1 (stereo not drawn)
[1]
  percent of DMSO control GFP: 101% (inactive)
[2]
  GFP response vs DMSO: 97.6% (inactive)
[3]
  percent response of DMSO control: 99% (inactive)
[4]
  GFP response vs DMSO: 130% (inactive)
[5]
  GFP response, % of DMSO: 109% (inactive)
[6]
  double positive events: 65.2%
  vesicle binding response: 227% (inactive)
[7]
  inhibition: 22.7% (inactive)
[8]
  superoxide response (% of plate): 110% (inactive)
[9]
  aptamer binding inhibition: 2% (inactive)
[10]
  response: -42.6% (inactive)
[11]
  inhibition: 6.94% (inactive)
[12]
  response: 1.82% (inactive)
[13]
  binding (% of control): 92.4% (inactive)
[14]
  efflux inhibition (fraction of control): 0.04 (inactive)
[15]
  inhibition: 5% (inactive)
[16]
  differentiation response: -8.93% (inactive)

## CCOC(=O)N1CCc2[nH]c3ccc(C)cc3c2C1
[1]
  percent of DMSO control GFP: 95.5% (inactive)
[2]
  GFP response vs DMSO: 102% (inactive)
[3]
  percent response of DMSO control: 103% (inactive)
[4]
  GFP response vs DMSO: 140% (inactive)
[5]
  GFP response, % of DMSO: 103% (inactive)
[6]
  double positive events: 64.6%
  vesicle binding response: 175% (inactive)
[7]
  inhibition: -3.67% (inactive)
[8]
  superoxide response (% of plate): 110% (inactive)
[9]
  aptamer binding inhibition: -1% (inactive)
[10]
  response: -9.79% (inactive)
[11]
  inhibition: 4.56% (inactive)
[12]
  response: 14.9% (inactive)
[13]
  binding (% of control): 105% (inactive)
[14]
  efflux inhibition (fraction of control): 0.25 (inactive)
[15]
  inhibition: -9% (inactive)
[16]
  differentiation response: -4% (inactive)

## CCN(CC)CCNC(=O)c1ccc(N)cc1
[1]
  percent of DMSO control GFP: 99.6% (inactive)
[2]
  GFP response vs DMSO: 106% (inactive)
[3]
  percent response of DMSO control: 91.9% (inactive)
[4]
  GFP response vs DMSO: 89.4% (inactive)
[5]
  GFP response, % of DMSO: 94.6% (inactive)
[6]
  double positive events: 63.2%
  vesicle binding response: 1180% (inactive)
[7]
  inhibition: -6.68% (inactive)
[8]
  superoxide response (% of plate): 94.8% (inactive)
[9]
  aptamer binding inhibition: -2% (inactive)
[10]
  response: -4.02% (inactive)
[11]
  inhibition: -0.67% (inactive)
[12]
  response: 0.99% (inactive)
[13]
  binding (% of control): 94.2% (inactive)
[14]
  efflux inhibition (fraction of control): -0.14 (inactive)
[15]
  inhibition: 21% (inactive)
[16]
  differentiation response: 6.11% (inactive)

## NNC(=O)c1ccncc1
[1]
  percent of DMSO control GFP: 102% (inactive)
[2]
  GFP response vs DMSO: 113% (inactive)
[3]
  percent response of DMSO control: 93.9% (inactive)
[4]
  GFP response vs DMSO: 117% (inactive)
[5]
  GFP response, % of DMSO: 105% (inactive)
[6]
  double positive events: 61.7%
  vesicle binding response: 175% (inactive)
[7]
  inhibition: -14.1% (inactive)
[8]
  superoxide response (% of plate): 90.8% (inactive)
[9]
  aptamer binding inhibition: 4% (inactive)
[10]
  response: -10.5% (inactive)
[11]
  inhibition: -2.19% (inactive)
[12]
  response: 2.56% (inactive)
[13]
  binding (% of control): 98.4% (inactive)
[14]
  efflux inhibition (fraction of control): -0.1 (inactive)
[15]
  inhibition: 1% (inactive)
[16]
  differentiation response: -2.4% (inactive)
